Screens deposited in PubChem by National Center for Advancing Translational Sciences (NCATS).
Shown are actives, neighbours in structure and some others; about 12% of the full set was active somewhere.
Sm TGR block – blocks Schistosoma mansoni thioredoxin glutathione reductase | purified TGR, DTNB reduction, TNB absorbance 405 nm | Potency, µM (titrated, usually from 114 µM), without a hit: at the highest dose activity change, negative = inhibition, most hits filed as inhibitors | 360,000 tested, 3% active; also: % is scaled to controls: 0 for no effect and ±100 for the full control effect; nearly all actives have a fitted effect of over 60% in size
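First, TGR (20 nM dispensed) and NADPH were mixed with compound. Second, a 15 min room-temperature incubation followed. Third, further NADPH and then DTNB were added to start the reaction. Finally, TNB absorbance was monitored kinetically.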
Pf growth 48h – P. falciparum growth inhibition at 48 hours (one generation); P. falciparum luciferase growth in erythrocytes, 48 h; Potency, µM (highest dose often 28.7 µM), for the others: at the top dose activity change, negative = inhibition, most hits filed as inhibitors; 310,000 tested, 5.9% active; also: % is scaled to controls: 0 for no effect and ±100 for the full control effect
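Growth was read as firefly luciferase luminescence after a 48 h, 37 C, 5% CO2 exposure of compounds to reporter-bearing P. falciparum cultures (0.1% parasitemia, 2% hematocrit final) in Albumax-supplemented RPMI 1640.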
AmpC detergent – inhibitors of E. coli AmpC beta-lactamase with detergent | Potency, µM (series often up to 114 µM), inactives show at the top dose activity change, negative = inhibition, usual class: inhibitors | AmpC hydrolysis of nitrocefin, absorbance 480 nm, 0.01% Triton | P00811 | 370,000 tested, 0.041% active;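 also: 0% = no-compound wells and -100% = no-enzyme wells; nearly all actives have a fitted effect of over 25% in size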
Target sequence (P00811 whole entry, looked up): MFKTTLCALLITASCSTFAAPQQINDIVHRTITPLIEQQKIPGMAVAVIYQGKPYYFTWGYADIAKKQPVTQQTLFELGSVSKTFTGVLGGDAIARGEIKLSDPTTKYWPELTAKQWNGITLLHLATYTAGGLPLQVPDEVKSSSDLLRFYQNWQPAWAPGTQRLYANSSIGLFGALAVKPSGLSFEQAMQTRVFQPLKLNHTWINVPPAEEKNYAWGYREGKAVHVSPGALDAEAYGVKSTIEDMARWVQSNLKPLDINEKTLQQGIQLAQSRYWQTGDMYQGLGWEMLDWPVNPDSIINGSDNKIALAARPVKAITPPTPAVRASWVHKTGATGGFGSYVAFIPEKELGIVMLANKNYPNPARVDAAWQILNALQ
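20 mM phosphate pH 7.0 + 0.01% (detergent screen) or 0.0001% Triton X-100; 5.3 nM AmpC reagent; cpd preinc 15 min RT; nitrocefin (800 uM stock) to start; A480 q20 s × 4 min; Activity was normalised to no-enzyme and no-compound control wells.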
SARS PLpro yeast – blocks SARS-CoV papain-like protease in a yeast assay. S. cerevisiae expressing SARS-CoV PLpro, growth rescue. Potency, µM (highest dose often 32.9 µM), for the others: at the top dose activity, positive = growth rescue, most hits filed as activators. 330,000 tested, 0.19% active. AID 485353; calls by dose curve; also: 0% is about no effect; nearly all actives have a fitted effect of over 55% in size
Pf growth 96h – P. falciparum growth inhibition at 96 hour, primary screen for plastid delayed-death inhibitors; P. falciparum luciferase reporter growth, 96 h; Potency, µM (series often up to 28.7 µM), for inactives: at the top dose activity change, negative = inhibition, actives largely listed as inhibitors; 320,000 tested, 6.9% active; also: % is scaled to controls: 0 for no effect and ±100 for the full control effect
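Readout is luminescence from an integrated firefly luciferase in P. falciparum. Red cells, 2% hematocrit and 0.05% parasitemia final, were cultured with compound through two parasite generations (96 hours) at 37 C, 5% CO2.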
AmpC no deterg – inhibitors of E. coli AmpC beta-lactamase without detergent | P00811 | AmpC nitrocefin hydrolysis, absorbance 480 nm, 0.0001% Triton | Potency, µM (titrated, usually from 57.1 µM), for inactives: at the top dose activity change, negative = inhibition, usual class: inhibitors | 330,000 tested, 0.52% active | AID 485341;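 also: plate controls were no compound for no effect and no enzyme for full effect; nearly all actives have a fitted effect of over 20% in size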
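AmpC (5.3 nM in the dispensed reagent) in 20 mM phosphate pH 7.0 with 0.01% (detergent screen) or 0.0001% Triton X-100 was preincubated with compounds for 15 min at room temperature. Nitrocefin was then added from an 800 uM solution, and hydrolysis was followed at 480 nm.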
The depositor's hits bear a star; u = inconclusive; x = no result shown; [ ] = remark or other dose. Unless noted, calls follow the shape of the dose curve; as a rule, active = well fitted curve in the direction sought with a large enough effect; inconclusive = small, poorly fitted or top-dose-only effect, or another doubt; inactive = no such curve, though single readings can be large; an effect the other way counts as inactive or inconclusive. Potency is read from the fitted curve at half-maximal effect.

SMILES | Sm TGR block | Pf growth 48h | AmpC detergent | SARS PLpro yeast | Pf growth 96h | AmpC no deterg
Cc1ccc(NC(=O)CSc2ccccc2)cc1S(=O)(=O)N1CCOCC1 | -7.8% | u | u | 4.9% | u | -24.5%
C=C1CCC(O)C/C1=C/C=C1\CCC[C@]2(C)[C@@H]([C@H](C)/C=C/[C@H](C)C(C)C)CC[C@@H]12 (stereo partly specified) | x | -17.7% | x | x | u | x
COC1(NC(=O)c2ccccc2)C(C)=CC(=O)C=C1C | 25.1µM* | 60.3% | -5.1% | 2.7% | 0.0% | -1.6%
CN(CC(=O)Nc1ccc(N2CCOCC2)cc1)CC(=O)Nc1ccc(N2CCOCC2)cc1 | -0.6% | -6.1% | -13.6% | 1.7% | -22.5% | 29.2%
CC(C)(C)[C@H]1C=C(C(=O)N2CCN(Cc3ccc4c(c3)OCO4)CC2)O[C@@H](OCCCCO)C1 | 2.5% | u | -6.7% | 1.3% | u | 173.2%
COc1ccc(N(CC(=O)NC2CCCC2)C(=O)Cn2nnc(-c3ccc(F)cc3)n2)cc1OC | -34.3% | u | u | u | -16.5% | 20.3%
C=CCN(CC=C)S(=O)(=O)c1ccc(NC(=S)NC(=O)c2ccco2)cc1 | u | u | -13.0% | -3.7% | x | 35.5µM*
COc1ccc(N(CC(=O)N/N=C/c2ccc3c(c2)OCO3)S(=O)(=O)c2ccc(NC(C)=O)cc2)cc1 | -11.0% | 13.1µM* | -7.0% | 1.9% | u | -14.8%
CCc1cccc(C)c1NC(=O)Cn1ccn(-c2ccc(F)cc2)c(=O)c1=O | -3.2% | x | 15.9% | x | x | x
CCCCNS(=O)(=O)c1ccc2nc(-c3cccnc3)cc(C(=O)NCCCN(CC)CC)c2c1 | 3.0% | 11.7µM* | u | 0.0% | u | 69.9%
O=C(CSc1nc2ccccc2c(=O)n1Cc1ccco1)NCc1ccco1 | 39.8µM* | u | -8.4% | 3.0% | -3.3% | -46.5%
COc1cccc(-n2nnnc2SCC(=O)Nc2ccccc2OC)c1 | -20.9% | 18.2% | u | 0.3% | 9.28µM* | -36.6%
Cc1c(Cl)ccc2c1NC(=O)[C@]21N[C@@H](Cc2ccccc2)[C@H]2C(=O)N(c3ccc(F)cc3)C(=O)[C@H]21 | -9.9% | u | 1.7% | -6.9% | x | -0.4%
CCCOc1ccccc1C1NC(=O)NC(C)=C1C(=O)OCCOC(C)C (stereo unspecified) | -11.2% | u | u | 7.5% | 11.7µM* | 8.4%
CN(C)S(=O)(=O)c1cccc(C(=O)C2=C3SC=C(c4ccccc4)N3CC2)c1 | 4.47µM* | -18.7% | u | 11.5% | 3.29µM* | -14.5%
CCCSc1nnc(N2C(=O)CC(c3ccsc3)C3=C2CCCC3=O)s1 (stereo unspecified) | 1.7% | u | u | -2.4% | u | 4.47µM*
O=C(/C(=C/c1ccc(Cl)cc1)c1nc2ccccc2[nH]1)c1cccs1 | u | 1.65µM* | -5.4% | -25.7% | x | -14.6%
CCNc1nc2nc3ccc(C)cn3c(=O)c2cc1C(=O)NCC1CCCO1 (stereo unspecified) | 4.8% | 4.8% | 1.0% | 0.6% | 37.9% | -13.1%
O=C(NC1CCSc2ccccc21)c1cccc(Cl)c1 (stereo unspecified) | 7.94µM* | u | -5.4% | -4.4% | 14.7µM* | 44.7%
Cc1cccc(OC2(c3ccccc3)OC(=O)c3ccccc32)c1C (stereo unspecified) | 1.1% | u | -0.7% | -23.3% | 9.28µM* | 47.6%
COc1cccc(CNC(=O)C2CCN(S(=O)(=O)N3CCC(C)CC3)CC2)c1 | 0.1% | 22.0% | -2.7% | x | 13.1µM* | 32.6%
C=CCN(CC=C)C(=S)NCCc1ccc(OC)c(OC)c1 | -1.9% | 13.1µM* | u | -0.3% | u | -5.0%
Cc1ccc(S(=O)(=O)Nc2ccccc2-c2ccccc2)cc1 | 1.3% | -6.2% | -0.5% | -14.9% | 11.7µM* | -29.5%
CC1=NN(c2ccccc2)C(=O)C1N=Nc1ccc(C)cc1 (stereo unspecified) | -5.9% | 23.6% | -1.2% | 0.5% | 10.4µM* | -6.1%
COCCn1c(CNC(=O)c2ccccc2C)nc2cccnc21 | 1.0% | x | 8.1% | x | x | x
SMILES | Sm TGR block | Pf growth 48h | AmpC detergent | SARS PLpro yeast | Pf growth 96h | AmpC no deterg
Cc1nc([N+](=O)[O-])c(Sc2nc3ccccc3[nH]2)n1Cc1ccccc1 | 20µM* | u | -5.0% | 4.6% | 4.15µM* | -45.3%
CC(C)c1nc2oc3c(NCC4CCCO4)ncnc3c2c2c1CCC2 (stereo unspecified) | -7.8% | 1.85µM* | -12.7% | -3.6% | 2.94µM* | 109.1%
Cc1ccc(CCNC(=O)Cn2ncc3c(=O)oc4ccccc4c32)cc1 | -5.7% | x | -0.5% | x | x | x
CCOC(=O)N1CCN(c2ccc(C(F)(F)F)cn2)CC1 | 5.2% | 37.5% | -0.6% | 13.9% | u | 6.0%
Cc1cc(-c2ccc(C)c(S(=O)(=O)NCCCN3CCN(c4ccccc4)CC3)c2)on1 | -2.3% | u | -1.7% | -2.7% | u | 81.0%
CCCCCCc1cc2cc(C(=O)OCC)c(=O)oc2cc1O | 3.4% | 1.65µM* | 6.8% | 1.1% | 1.47µM* | -25.3%
COc1ccc(-n2nnnc2-c2cccnc2)cc1 | 14.3% | 0.1% | 3.7% | -9.2% | 9.28µM* | -16.7%
O=C(NC1CCN(S(=O)(=O)c2cccc(F)c2)CC1)c1ccc(F)cc1 | 5.5% | u | -12.9% | -4.6% | 10.4µM* | -7.5%
O=C(CC1SC(=Nc2ccc(OC(F)F)cc2)N(CCC2=CCCCC2)C1=O)Nc1ccccc1F (stereo unspecified) | -5.7% | 10.4µM* | u | -4.8% | 2.62µM* | -28.2%
Cc1cc(C)cc(NC(=O)COC(=O)CCn2c(C)csc2=O)c1 | -9.7% | -14.0% | -13.7% | 3.1% | u | 2.7%
CCCC(O)(CCC)C(=O)NN(C(=O)CCl)c1ccccc1 | 11.2µM* | u | -14.6% | -15.6% | -94.5% | -11.0%
Cc1ccc(-n2c(Cc3cccn3C)nnc2SCC(=O)Nc2ccc3c(c2)OCO3)cc1 | -19.7% | 14.7µM* | u | 1.0% | u | 37.9%
COc1ccc(N(CC(=O)Nc2cccc(C(C)=O)c2)S(=O)(=O)c2ccc(NC(C)=O)cc2)cc1 | 0.0% | -4.3% | -12.9% | 1.1% | u | -45.4%
O=C(CNC(=S)N(Cc1ccccc1Cl)C1CCCC1)NCCN1CCOCC1 | -6.0% | 10.4µM* | u | -1.5% | 37.7% | 180.9%
CCOc1ccc(CNC(=S)N/N=C/c2cccnc2)cc1 | 4.5% | -6.6% | 0.3% | 5.0% | 5.9% | -37.5%
O=S(=O)(c1ccc(F)cc1)N(CC(O)Cn1c2ccccc2c2ccccc21)c1ccccc1 (stereo unspecified) | -1.6% | x | 20.8% | x | x | x
